{
  "source": "paper PMC10726135",
  "about": "“HNF4α isoforms regulate the circadian balance between carbohydrate and lipid metabolism in the liver”",
  "note": "The full ranking holds about 18,000 sequences; the median of “log2 normalized intensity” is about 0.36, and the highest 2% start at about 7.3. The full list was thinned out, with the highest values kept by preference.",
  "data": [
    {"target": "T1, HNF4alpha8 (COS-7 nuclear extract) (Homo sapiens, UniProt P41235-5 1-452)", "T1 sequence": "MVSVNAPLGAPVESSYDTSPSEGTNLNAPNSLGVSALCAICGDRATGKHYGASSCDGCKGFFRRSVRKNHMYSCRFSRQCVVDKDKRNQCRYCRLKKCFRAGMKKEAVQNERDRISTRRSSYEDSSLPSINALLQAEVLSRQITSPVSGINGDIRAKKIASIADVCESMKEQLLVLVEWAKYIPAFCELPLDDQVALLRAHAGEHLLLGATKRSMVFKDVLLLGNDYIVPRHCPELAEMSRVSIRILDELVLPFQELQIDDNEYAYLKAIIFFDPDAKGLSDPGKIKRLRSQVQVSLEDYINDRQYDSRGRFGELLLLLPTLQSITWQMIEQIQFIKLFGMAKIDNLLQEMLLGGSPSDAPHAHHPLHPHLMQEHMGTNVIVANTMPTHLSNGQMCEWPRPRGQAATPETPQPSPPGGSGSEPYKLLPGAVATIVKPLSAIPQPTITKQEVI", "test": "protein-binding microarray; COS-7 nuclear extract on double-stranded Agilent 4x180k PBM; binding buffer, salt, pH and temperature not given in the material; high values mean tight binding", "conditions": "chain copies: 2; label: 3' end of strand 1 on the slide; dsDNA, one strand shown", "how_it_was_run": "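A human HNF4α isoform was expressed in COS-7 cells by transient CaPO4 transfection, and nuclear extracts were prepared. These were applied to a custom Agilent SurePrint G3 4x180k array carrying ~44,000 test sequences in quadruplicate as double-stranded ~60-nt oligonucleotides, and an Agilent G2565CA scanner imaged bound HNF4α at 2-µm resolution. The background-corrected, normalized gProcessedSignal from Agilent software was used as the binding signal.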", "units": {"binding signal": "log2 normalized intensity"}, "values": [
      {"sequence": "AAAGCCACCCCTTTCTCCTCTCTTTCCATAGCCTAGGGAGATTAGAGTATCGGTCGA", "binding signal": 0.633},
      {"sequence": "GATTTTCAGGTTCCCCAGTGAGGATGTGTGGCCTAGGGAGATTAGAGTATCGGTCGA", "binding signal": 1.53},
      {"sequence": "CTTGTCTTATCAGCAGGGTCTTTTTGACCTGCCTAGGGAGATTAGAGTATCGGTCGA", "binding signal": 4.79},
      {"sequence": "AGAACCTGCCCATGACCTTTGGACTGTGACGCCTAGGGAGATTAGAGTATCGGTCGA", "binding signal": 10.2},
      {"sequence": "TCCTCTATCTTCAAAGCCAGCAACGGTGAGGCCTAGGGAGATTAGAGTATCGGTCGA", "binding signal": 0.0395},
      {"sequence": "AACGGCCCAGGGTTAGAGGATGACCTTCCCGCCTAGGGAGATTAGAGTATCGGTCGA", "binding signal": 3.71},
      {"sequence": "GGACAAAGTTCCCCGGGCAGCTGTGTTTGCGCCTAGGGAGATTAGAGTATCGGTCGA", "binding signal": 0.702},
      {"sequence": "ATGTGCCCTTTGGACAGAAATATCAGCAAGGCCTAGGGAGATTAGAGTATCGGTCGA", "binding signal": 3.43},
      {"sequence": "TGACAAGCAAACACAAACTATGACCTTTGAGCCTAGGGAGATTAGAGTATCGGTCGA", "binding signal": 9.22},
      {"sequence": "AACATGTAAATATGACCTTTGCTTTTCAAGGCCTAGGGAGATTAGAGTATCGGTCGA", "binding signal": 5.13},
      {"sequence": "TGCTAAGTGCCATGTAATCAAACTGAACTTGCCTAGGGAGATTAGAGTATCGGTCGA", "binding signal": 2.1},
      {"sequence": "ATTCTCACCACTAGGAAACTGACCTTTGCTGCCTAGGGAGATTAGAGTATCGGTCGA", "binding signal": 6.07},
      {"sequence": "GCTGGGTCAAAGTGTATGCATATTTTAAGTGCCTAGGGAGATTAGAGTATCGGTCGA", "binding signal": 2.27},
      {"sequence": "ACCCATGTTTGCCCTTGATAAGAGCTGCTCGCCTAGGGAGATTAGAGTATCGGTCGA", "binding signal": 0.685},
      {"sequence": "ATAAATAAAGCCCTGGGGTAATAAAAGTGTGCCTAGGGAGATTAGAGTATCGGTCGA", "binding signal": -0.134},
      {"sequence": "TTTATGACCTTTGACTGCAGAAGATAAGAAGCCTAGGGAGATTAGAGTATCGGTCGA", "binding signal": 4.5},
      {"sequence": "TTTCATTCCACTGACTTGCAACCTTTGCCCGCCTAGGGAGATTAGAGTATCGGTCGA", "binding signal": 7.51},
      {"sequence": "GAGGCTCAGACCTGACCTTTGGATTCCCAGGCCTAGGGAGATTAGAGTATCGGTCGA", "binding signal": 7.11},
      {"sequence": "TGACCTTGCAGTGGCAAGGCAAAAGAGACAGCCTAGGGAGATTAGAGTATCGGTCGA", "binding signal": 0.892},
      {"sequence": "GGTCCTAAGACTAACCTTTGACCATCCACGGCCTAGGGAGATTAGAGTATCGGTCGA", "binding signal": 6.44},
      {"sequence": "TACTGAAAATGACCTTTGTTCCCTGCACTTGCCTAGGGAGATTAGAGTATCGGTCGA", "binding signal": 7.89},
      {"sequence": "TGTTTGCACTGAGGAATGGAAGGACCTTGGGCCTAGGGAGATTAGAGTATCGGTCGA", "binding signal": 2.07},
      {"sequence": "CAGCAACACTCTACTACTTGACCTTTGAAAGCCTAGGGAGATTAGAGTATCGGTCGA", "binding signal": 6.62},
      {"sequence": "GCAGTGAGGGTGGGTTCAAAGGTCAGAAAAGCCTAGGGAGATTAGAGTATCGGTCGA", "binding signal": 8.97},
      {"sequence": "CGGTGAGGGATTGTTTAGGTACAAAGTCCAGCCTAGGGAGATTAGAGTATCGGTCGA", "binding signal": 8.89},
      {"sequence": "TAGGCATGCAAACTTTGTTTAATGATTGCAGCCTAGGGAGATTAGAGTATCGGTCGA", "binding signal": 0.0707},
      {"sequence": "GCAAAGGTCAGCTCATTCCCTAGGGCTCGGGCCTAGGGAGATTAGAGTATCGGTCGA", "binding signal": -0.991}
    ]}
  ]
}
